PubChem BioAssay (NCI)
This is part of a sample that, as a whole, favours compounds with a hit. Of some 83,000 tested, about 20% had one in any assay.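 Cells were grown in 96-well plates and exposed to the test compound at a single concentration for 48 hours; results are reported as percent growth, with values below 10 considered active.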 Values without a mark were called inactive. The source made the active and inactive calls.

Assays:
Assay in all cases: NCI-60 one-dose screen, 48 h (100 = growth as untreated, 0 = no growth, -100 = all killed)
Conditions in all cases: 10 µM unless noted
[1] = tested on: DU-145 prostate
[2] = tested on: K-562 leukemia
[3] = tested on: MALME-3M melanoma
[4] = tested on: MDA-MB-231 breast
[5] = tested on: RXF 393 renal
[6] = tested on: SF-268 CNS
[7] = tested on: SF-295 CNS
[8] = tested on: SF-539 CNS
[9] = tested on: UACC-257 melanoma
[10] = tested on: M14 melanoma
[11] = tested on: HCT-15 colon
[12] = tested on: HT29 colon
[13] = tested on: SNB-75 CNS
[14] = tested on: SNB-19 CNS
[15] = tested on: U251 CNS
[16] = tested on: PC-3 prostate
[17] = tested on: SK-MEL-5 melanoma
[18] = tested on: UACC-62 melanoma
[19] = tested on: LOX IMVI melanoma
[20] = tested on: SK-MEL-28 melanoma

Row | SMILES | growth [1] | growth [2] | growth [3] | growth [4] | growth [5] | growth [6] | growth [7] | growth [8] | growth [9] | growth [10] | growth [11] | growth [12] | growth [13] | growth [14] | growth [15] | growth [16] | growth [17] | growth [18] | growth [19] | growth [20]
1 | CCN(CC)CCN1C(=O)c2c(c(C)c3c(oc4cc(O)ccc43)c2C)C1=O | -89.2% (active) | -58.5% (active) | 84.2% | -68.7% (active) | 79.4% | 74.5% | 103% | 90.8% | 97.7% | -79.3% (active) | -58.9% (active) | -37.2% (active) | 90.3% | 9.88% (active) | -87.9% (active) | -75.1% (active) | 79% | 86.2% | 94% | 63.1%
2 | COc1cc(/C=C2\C(=O)ON=C2C)cc(OC)c1OC | 108% | 95% | 102% | 98.3% | 114% | 95.7% | 100% | 94.7% | 103% | 96% | 102% | 103% | 80.4% | 95.6% | 100% | 97.3% | 101% | 97% | 96.2% | 103%
3 | CC/C=C/C/C=C/C/C=C/C/C=C/C/C=C/C/C=C/CCC(=O)Nc1ccn([C@@H]2O[C@H](CO)[C@@H](O)C2(F)F)c(=O)n1 | 13.8% | 38.4% | 64.3% | 54.9% | 24.9% | 19.1% | 16.2% | 7.06% (active) | 48.2% | -22.7% (active) | 41.7% | 36.4% | 37.4% | 7.11% (active) | 22.4% | 41% | 31.3% | -12.3% (active) | -49.9% (active) | 74.9%
4 | O=c1cc(-c2ccc(Cl)cc2)[nH]c2ccccc12 | 97.4% | 33% | 84.7% | 81.6% | 76.4% | 86.1% | 84.1% | 94.5% | 73.3% | 71.8% | 59.1% | 86.3% | 85.3% | 91.5% | 80% | 75.7% | 59.1% | 67.8% | 71.4% | 78.1%
5 | O=C(Nc1ccccc1)Nc1cccc(Oc2nnc(Cl)c3ccccc23)c1 | 39% | 51.6% | -29.6% (active) | 32.1% | -3.63% (active) | 25.9% | 31.2% | -22% (active) | 22% | 46.3% | 36.4% | 23.8% | -42% (active) | 9.64% (active) | 4.84% (active) | 25.9% | 32.9% | 41.3% | 32.1% | 44.2%
6 | Cc1cc(/C=C\c2ccc3ccccc3[n+]2C)c(O)c2ncccc12 | 26.2% | 8.28% (active) | -4.74% (active) | 4.71% (active) | -20.3% (active) | 14.1% | 0.202% (active) | -36.9% (active) | 16.4% | -51.6% (active) | 27.9% | 25.7% | 37.8% | 11.9% | 9.3% (active) | 34.1% | 6.19% (active) | -26.5% (active) | -27.2% (active) | 25.7%
7 | CCOC(=O)c1csc(NC(=O)COc2cccc(/C=C3\Oc4cc(OC)ccc4C3=O)c2)n1 | 102% | 52.1% | 109% | 67.9% | 114% | 109% | 121% | 106% | 91.7% | 111% | 79.2% | 101% | 78.4% | 83.4% | 79.2% | 78.3% | 98.5% | 79% | 66.7% | 119%
